Source: PubChem BioAssay (several laboratories)
Rows were chosen to be rich in hits. Some 4.5% of all compounds tested hit in one or more screens of this group.
HDAC3 inhib: blocks human histone deacetylase 3 | recombinant HDAC3, fluorogenic peptide/trypsin coupled, fluorescence | inhibition, % at 8.3 µM | 0.15% of 320,000 active; in the data active = inhibition above about 26%, passing the limit was not always enough
GRK2 aptamer HTS: blocks RNA aptamer binding to human GRK2. inhibition of aptamer binding, % at 10 µM. AID 488847. bead flow cytometry, FAM-aptamer displacement from GRK2. 0.59% of 330,000 active. P25098;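 active = inhibition of aptamer binding above 40%, roughly 3 SD of noise, on plates passing a quality check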;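 note: median bead fluorescence of bound FAM aptamer so fluorescent compounds give negative values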
Target sequence (P25098 whole entry, looked up): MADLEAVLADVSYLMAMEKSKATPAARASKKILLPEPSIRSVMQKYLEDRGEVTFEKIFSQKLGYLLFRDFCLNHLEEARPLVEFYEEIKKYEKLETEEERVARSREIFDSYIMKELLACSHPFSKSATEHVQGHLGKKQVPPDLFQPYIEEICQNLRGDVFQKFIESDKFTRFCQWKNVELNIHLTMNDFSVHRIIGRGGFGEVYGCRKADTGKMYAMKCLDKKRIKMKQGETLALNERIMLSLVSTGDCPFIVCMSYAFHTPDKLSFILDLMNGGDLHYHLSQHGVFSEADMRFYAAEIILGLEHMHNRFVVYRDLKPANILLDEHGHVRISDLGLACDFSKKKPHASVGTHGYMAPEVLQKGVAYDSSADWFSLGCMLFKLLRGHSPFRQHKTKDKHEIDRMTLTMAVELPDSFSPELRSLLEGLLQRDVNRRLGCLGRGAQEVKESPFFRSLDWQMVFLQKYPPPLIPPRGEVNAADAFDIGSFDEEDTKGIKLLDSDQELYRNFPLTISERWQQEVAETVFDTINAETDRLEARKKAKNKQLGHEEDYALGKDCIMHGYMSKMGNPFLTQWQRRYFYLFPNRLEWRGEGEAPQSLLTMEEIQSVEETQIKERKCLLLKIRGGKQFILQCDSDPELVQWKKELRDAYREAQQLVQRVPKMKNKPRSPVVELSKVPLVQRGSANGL
Efflux pump mplx: inhibitors of Candida antifungal efflux pumps expressed in yeast; inhibition, % at 10 µM; 0.44% of 330,000 active; S. cerevisiae Candida pump triplex, Nile Red efflux;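 active = plate passing quality check with inhibition over a set limit, or well fluorescence over plate mean plus 4 SD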;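 note: Nile Red retained in pooled yeast measured as flow cytometry median fluorescence; 0% = buffer negative control and 100% = Enniatin B positive control; higher means more Nile Red kept so more efflux inhibition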
ALR inh: inhibitors of human sulfhydryl oxidase ALR; AID 485317; inhibition, % (test concentration not listed); P55789; 3.8% of 290,000 active; purified ALR, DTT oxidation, H2O2 HRP-luminol luminescence;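 active = mean replicate inhibition above about 79%, with every replicate also reaching it, limit read from the data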
Rce1 inh: yeast Ras-converting enzyme inhibition. AID 2563. Q03530. calls only. yeast membranes, quenched prenylated peptide cleavage fluorescence. 0.27% of 290,000 active;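 active = fall in fluorescence gain of 50% or more versus controls, with final raw signal at or below 3038400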;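 note: plate controls were neutral control wells for no effect and wells lacking membranes for full effect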
Rtt109 Vps75: inhibitors of Candida albicans Rtt109/Vps75 histone acetyltransferase. Q5AAJ8. AID 540336. purified Rtt109/Vps75, ThioGlo CoA-SH fluorescence, 4 h. inhibition, % at 34.9 µM. 0.16% of 330,000 active;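 active = inhibition of at least 50% in every replicate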
Cmpd fluor yeast: flagged as fluorescent in efflux inhibitor counter-screen; fluorescence ratio to DMSO, % at 10 µM; S. cerevisiae AD/pABC3, compound fluorescence, flow cytometry; 4% of 1,700 active; AID 588517; shares compounds with Efflux pump mplx;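 active = fluorescence ratio to DMSO above its plate's cutoff, the plate mean ratio plus 5 SD, cut at about 210% in these data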;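 note: unstained yeast with no Nile Red so the signal is compound autofluorescence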
CaMdr1 efflux inh: inhibitors of Candida albicans Mdr1 efflux pump | shares compounds with Efflux pump mplx | S. cerevisiae AD/CaMDR1, Nile Red efflux, flow cytometry | inhibition, % at 10 µM | 1% of 1,700 active | AID 588518; in the data active = inhibition above about 26%;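 note: 0% = DMSO vehicle and 100% = reference inhibitor; higher means more Nile Red retained so more efflux inhibition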
CaCdr2 efflux inh: Candida Cdr2 efflux pump inhibition; shares compounds with Efflux pump mplx; 4% of 1,700 active; S. cerevisiae AD/CaCDR2, Nile Red retention, flow cytometry; Nile Red retention ratio vs DMSO, % at 10 µM; in the data active = Nile Red retention ratio vs DMSO above about 190%;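 note: higher ratio means more blocking of Cdr2 efflux of the dye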
CaCdr1 efflux inh: inhibitors of Candida albicans Cdr1 efflux pump. shares compounds with Efflux pump mplx. S. cerevisiae AD/CaCDR1, Nile Red efflux, flow cytometry. inhibition, % at 10 µM. 1% of 1,700 active;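 active = inhibition above the screen-wide mean plus twice its standard deviation, cut at about 32% in these data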
* = called active by the depositor; i = inactive; x = no result given; + = active, no number.

SMILES | HDAC3 inhib | GRK2 aptamer HTS | Efflux pump mplx | ALR inh | Rce1 inh | Rtt109 Vps75 | Cmpd fluor yeast | CaMdr1 efflux inh | CaCdr2 efflux inh | CaCdr1 efflux inh
O=C(NC(=S)Nc1nc2ccc(F)cc2s1)c1ccco1 | -0.9 | 2.0 | 0.1 | 7.1 | i | 4.8 | x | x | x | x
C=CCn1c(SCc2ccc(C(=O)OC)cc2)nnc1-c1sc(N)nc1C | 4.5 | x | 15.2* | -2.7 | i | 1.4 | 105.8 | -0.3 | 100.7 | -0.1
CCOC(=O)CC(=O)c1cc(OC)c(OC)c(OC)c1 | 4.2 | 2.0 | 0.8* | 43.6 | i | 6.2 | 117.5 | 0.3 | 106.0 | 0.1
Cn1c(N)c(C(=O)COC(=O)c2ccccn2)c(=O)n(C)c1=O | 0.4 | 2.0 | 1.7* | -8.9 | i | -3.4 | 99.0 | -0.3 | 96.3 | -0.1
COCc1n[nH]c(=S)n1-c1ccccc1 | 6.2 | 1.0 | 0.1 | 57.8 | i | -0.9 | x | x | x | x
COc1ccc(/C=C2\C(=N)N3N=C(CC(=O)N4CCOCC4)SC3=NC2=O)cc1 | 0.8 | 2.0 | -0.1 | -6.2 | i | -0.9 | x | x | x | x
Cc1ccc(NC(=O)CSCC(=O)N2CCN(Cc3ccc4c(c3)OCO4)CC2)cc1 | 3.5 | 0.0 | 0.0 | -38.9 | i | 1.6 | x | x | x | x
CCCc1[nH]n(-c2ccc([N+](=O)[O-])cc2)c(=O)c1C=NCCc1ccc(OC)c(OC)c1 | -1.7 | 4.0 | 0.8* | -0.7 | i | -3.3 | 111.1 | 0.1 | 103.9 | 0.0
O=C(NC1CCCC1)c1ccc2c(c1)N(Cc1ccc(F)cc1)CCS2 | -4.5 | 1.0 | 0.1 | 38.8 | i | -31.9 | x | x | x | x
CCc1c(C(=O)NN2C(=O)C3CCCCC3C2=O)csc1C (centres undefined) | -1.2 | 0.0 | 0.2 | -7.9 | i | -9.3 | x | x | x | x
CCC(C)c1ccc(C(C)NC(=S)NC2CCCCC2)cc1 (centres undefined) | 4.6 | 0.0 | 1.5* | 3.7 | i | 4.8 | 98.6 | -0.2 | 95.1 | -0.1
COC(=O)c1sc(N)c(C(=O)OC)c1COC(=O)C12CC3CC(CC(O)(C3)C1)C2 | -2.0 | 0.0 | 0.6 | -0.3 | x | -1.1 | x | x | x | x
CC(C)CCNC(=O)CN(C(=O)CCC(=O)Nc1nccs1)C1CCCCC1 | 1.3 | 5.0 | 0.1 | -2.3 | i | 14.2 | x | x | x | x
O=C(NCCCN1CCOCC1)C(=O)N/N=C/c1ccccc1O | -1.2 | 0.0 | 0.8* | 5.4 | i | -1.2 | 111.3 | -0.1 | 100.7 | 0.0
Cc1ccc2c(c1)c(/C=C/c1cc[n+](C)cc1)c(C)n2C | 14.3 | 0.0 | 24.6* | 85.5* | i | -11.6 | + | 31.8* | 290.3* | 16.5
Cc1ccc(S(=O)(=O)CCSc2nccn2C)cc1 | -1.1 | 0.0 | 3.3* | 9.9 | x | -2.2 | 98.3 | -0.1 | 98.7 | 0.0
CCN(CC)c1cccc(OCC(=O)N(C)CCC#N)c1 | -5.9 | 3.0 | 2.1* | 97.7* | i | -6.3 | 202.1 | 0.7 | 142.3 | 1.3
CN(C)c1ccc(CN2CCCCCC2)cc1 | -1.9 | 0.0 | 0.0 | 23.4 | i | x | x | x | x | x
Nc1cc(Nc2ccccc2)c2nonc2c1[N+](=O)[O-] | -2.2 | 0.0 | 1.4* | -3.0 | i | -6.4 | 105.0 | 0.0 | 93.0 | -0.3
CC(=O)c1ccc(S(=O)(=O)Oc2ccc(-c3ccc(C(=O)O)cc3)cc2)cc1 | 3.3 | 0.0 | -0.1 | -1.9 | i | -0.6 | x | x | x | x
CCOc1ccc(NC(=O)CN(C)C(=O)C2CCN(C(=O)Nc3ccccc3)CC2)cc1OCC | x | x | x | x | x | 4.0 | x | x | x | x
CC(C)(C)c1ccc(/C=N/NC(=S)Nc2cccnc2)cc1 | 12.3 | 1.0 | -0.2 | 2.0 | i | x | x | x | x | x
